PAX8 reporter – PAX8 transcriptional activity inhibition; RMG-I TPO-luciferase reporter, SteadyGlo, 24 h; inhibition, % at 12.6 µM; actives 1.2% (n = 360,000);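 active = mean replicate inhibition at least 60% with every replicate also reaching 60%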;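 note: luciferase light reporting Pax8 driven TPO promoter activity; plate controls were median of neutral control wells for no effect and mitoxantrone controls for full effect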
LGR2 antag – Drosophila LGR2 receptor signaling inhibition. HEK293 LGR2, CRE-luciferase, bursicon-stimulated, 4 h. AID 720647. actives 0.35% (n = 380,000). inhibition, % at 9.99 µM;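 active = drop in luminescence signal, shown as inhibition above about 50% in the replicate tests, limit read from the data, passing the limit was not always enough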;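 note: agonist challenge used bursicon conditioned medium at about half maximal strength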
TWEAK-Fn14 inh – inhibitors of TWEAK-Fn14 interaction signaling. TWEAK-stimulated Fn14 reporter cells, luciferase luminescence, 8 h. inhibition, % at 10 µM. actives 2% (n = 360,000). AID 1159606; in the data active = inhibition above about 50%
EWS-Fli inh – EWS/Fli transcriptional activity inhibition. A673 NR0B1-luciferase reporter, viability-normalised. actives 0.67% (n = 350,000). inhibition, % at 12.6 µM;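 active = mean inhibition of at least 50% after viability correction, with every replicate also passing that limit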;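 note: firefly luciferase signal divided by Alamar Blue viability fluorescence both relative to DMSO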
TROY NFkB inh – blocks TROY-dependent signaling in reporter cells; Q293 LMP1-TROYcd NF-kB luciferase reporter, 4 h; inhibition, % at 10 µM; actives 0.98% (n = 360,000); AID 1347056;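 active = compounds whose plate-normalised and pattern-corrected inhibition of the luciferase reporter signal at the single screening dose is 50% or more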
LMP1 NFkB inh – reduces LMP1-driven NF-kappaB luciferase signal; LMP1-induced NF-kappaB luciferase reporter cells, luminescence; AID 504558; actives 0.69% (n = 350,000); inhibition, % at 12.5 µM; in the data active = inhibition above about 41%;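 note: 0% = neutral control wells and 100% = reference inhibitor control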
Numbers without * were called inactive; u = inconclusive; x = no result shown; ! = not confirmed by another sample. The list is not random: actives were taken first. Their share in the collection is about 3.2%.

SMILES	PAX8 reporter	LGR2 antag	TWEAK-Fn14 inh	EWS-Fli inh	TROY NFkB inh	LMP1 NFkB inh
CN(C(=O)c1cccc(NC(=O)Cc2ccc(NC(=O)C3CCCN(C(=O)CCc4ccccc4)C3)cc2)c1)C1CCCC1 (stereo not drawn)	12.4	16.2	53.4*	5.2	47.3	21.1
COc1cc(C(C)=O)ccc1OCC(=O)Nc1ccc(S(=O)(=O)N2CCCCC2)cc1	10.4	-14.3	14.3	4.4	9.0	0.4
C[C@@H]1CCCCO[C@H](CN(C)S(=O)(=O)c2ccc(F)cc2)[C@H](C)CN([C@H](C)CO)C(=O)c2cc(NS(=O)(=O)c3ccc(Cl)cc3)ccc2O1	45.0	7.6	x	6.0	x	x
CC(C)Cc1nnc(NC(=O)CCC(=O)Nc2ccc(Cl)cc2)s1	-8.9	8.8	-8.2	x	-12.0	2.7
O=C(c1ccc2c(=O)n(CCc3ccccc3)c(=O)[nH]c2c1)N1CCN(c2ccc(F)cc2)CC1	32.0	0.0	74.4*	35.2	57.7*	21.2
Cc1noc(C)c1S(=O)(=O)Nc1ccc2c(c1)CC(=O)N([C@H](C)CO)C[C@@H](C)[C@@H](CN(C)Cc1ccc(C(F)(F)F)cc1)O2	x	1.6	x	7.5	x	x
O=S(=O)(/C=C/C=C/S(=O)(=O)c1ccccc1)c1ccccc1	117.1*	45.7	93.1*	65.2*	46.3	-10.2
O=C(C[C@H]1CC[C@@H]2[C@H](COC[C@@H](O)CN2C(=O)c2ccccc2)O1)NCc1cccc(F)c1	-4.4	9.9	x	-2.1	x	x
CO[C@H]1CN(C)C(=O)c2ccc(NC(=O)c3cnccn3)cc2OC[C@H](C)NC[C@@H]1C	x	3.8	x	x	x	x
N#CC(C#N)=C(Nc1ccc(F)cc1)SCc1cccc(Br)c1	84.9*	27.1	39.8	5.4	33.6	u
C[C@@H]1CN([C@@H](C)CO)C(=O)Cc2cc(NC(=O)C3CC3)ccc2O[C@@H]1CN(C)Cc1ccc2c(c1)OCO2	12.5	-12.2	x	10.4	x	x
CCOc1cc(-c2nc3ccccc3s2)ccc1O	-64.6	-32.5	1.9	-24.5	-53.8	-21.1
C[C@H](CO)N1C[C@H](C)[C@H](CN(C)CC2CCCCC2)Oc2ccc(NC(=O)Nc3ccc(C(F)(F)F)cc3)cc2CC1=O	14.8	6.5	x	1.7	x	x
COc1ccc(C(=O)Nc2ccc3c(c2)C(=O)N(C)C[C@@H](OC)[C@@H](C)CN(C)[C@H](C)CO3)cc1	4.4	15.5	x	-10.7	x	x
Cc1cccc(Nc2nc(N)c([N+](=O)[O-])c(N3CCCC(C)C3)n2)c1 (stereo not drawn)	47.4	4.4	64.1*	x	36.0	10.2
O=C(Nc1ncccc1O)c1ccc(S(=O)(=O)NCc2ccco2)cc1	6.6	-1.7	-18.5	-8.4	-1.6	42.6*
Cn1c(/C=C/c2ccc(Br)cc2)c([N+](=O)[O-])c(=O)n(C)c1=O	62.7*	42.2	63.0*	-0.8	2.3	-1.3
Cc1ccc(Cl)cc1-c1cc(C(=O)NCc2cc(C(F)(F)F)cc(C(F)(F)F)c2)[nH]n1	0.8	x	61.0*	-4.9	42.5	x
O=c1c(O)c(-c2ccccc2)oc2cc(O)cc(O)c12	x	-24.4	55.4*	-17.7	-17.9	-10.4
Clc1ccc(-c2csc3ncnc(Cl)c23)cc1	-4.8	23.5	-13.9	x	5.9	8.7
C[C@H](CO)N1C[C@H](C)[C@@H](CN(C)Cc2ccc(-c3ccccc3)cc2)Oc2ccc(NS(=O)(=O)c3ccccc3)cc2CC1=O	79.9*	9.5	x	18.3	x	x
Cc1ccc(NC(=O)c2cc(-c3cc(Cl)ccc3C)n[nH]2)cc1NS(C)(=O)=O	40.1	-28.3	64.5*	19.4	38.1	x
COCCn1c(N)c(C(=O)NCC2CCCO2)c2nc3ccccc3nc21 (stereo not drawn)	10.1	x	42.5	x	5.9	5.3
Cc1cccc(S(=O)(=O)N2C[C@@H]3N[C@H](C2)C3c2ccc(-c3ccncc3)cc2)c1 (stereo partly drawn)	-7.8	-1.0	x	56.9*!	x	x
Cc1noc(C)c1NC(=O)Nc1ccc2c(c1)CC(=O)N([C@@H](C)CO)C[C@H](C)[C@H](CN(C)S(=O)(=O)c1ccccc1)O2	-8.7	-0.9	x	-51.1	x	x
SMILES	PAX8 reporter	LGR2 antag	TWEAK-Fn14 inh	EWS-Fli inh	TROY NFkB inh	LMP1 NFkB inh
O=C(Nc1ccc([N+](=O)[O-])cc1)C1CC1(c1ccccc1)c1ccccc1 (stereo not drawn)	19.5	23.5	32.5	x	69.9*	3.0
C[C@@H]1CN([C@H](C)CO)C(=O)c2cc(C3=CCCC3)cnc2O[C@@H]1CN(C)Cc1ccc(F)cc1	x	-5.3	x	-7.1	x	x
O=c1cc(-c2ccccc2)oc2cc(O)c(O)c(O)c12	x	x	3.4	-35.7	-65.1	-33.2
CC1CCN(C(=O)c2cc3c(ccc4ccccc43)o2)CC1	-107.3	u	60.8*	x	41.3	-3.7
CCCNC(=O)N1C[C@H](O)COC[C@H]2O[C@@H](CC(=O)OC)CC[C@@H]21	x	8.7	x	x	x	x
C[C@@H]1CCCCO[C@@H](CN(C)CC2CCCCC2)[C@H](C)CN([C@H](C)CO)C(=O)c2cc(NC(=O)Nc3cccc4ccccc34)ccc2O1	-13.6	10.2	x	90.0*	x	x
COc1ccc(C(=O)Nc2nnc(SCC(=O)NC3CC3)s2)cc1	-30.5	u	53.7*	20.3	7.0	44.6*
C[C@@H]1CN([C@@H](C)CO)C(=O)c2cccc(NS(=O)(=O)c3ccc(F)cc3)c2O[C@H]1CN(C)Cc1ccc(-c2ccccc2)cc1	77.6*	-3.9	x	38.3	x	x
CC(C)[C@H](C)NC(=O)N(C)C[C@@H]1OCc2ccccc2-c2c(n(C)c3ccccc23)C(=O)N([C@H](C)CO)C[C@H]1C	x	0.8	x	5.4	x	x
COCC#Cc1ccc([C@@H]2[C@@H](CO)N3CCCCN(S(=O)(=O)c4ccccc4F)C[C@@H]23)cc1	15.1	x	x	12.4	x	x
Cc1ccc(S(=O)(=O)N(C)C[C@H]2OCCCC[C@H](C)Oc3ccc(NS(=O)(=O)c4ccc(Cl)cc4)cc3C(=O)N([C@@H](C)CO)C[C@@H]2C)cc1	88.8*	8.5	x	-25.6	x	x
C[C@@H]1CN([C@H](C)CO)C(=O)c2cc(NC(=O)Nc3cccc4ccccc34)ccc2O[C@H]1CN(C)C(=O)Nc1ccc2c(c1)OCO2	19.1	-14.4	x	-5.9	x	x
c1ccc2c(c1)CCN(c1nc3cc4c(cc3s1)OCO4)C2	-93.3	x	58.4*	x	1.6	-72.2
COCC(=O)N(C)C[C@H]1Oc2ncc(C#Cc3ccccc3)cc2C(=O)N([C@@H](C)CO)C[C@H]1C	x	1.4	x	6.4	x	x
Cc1noc(C)c1NC(=O)Nc1ccc2c(c1)C(=O)N([C@H](C)CO)C[C@@H](C)[C@H](CN(C)C(=O)Nc1ccc(F)cc1)OCCCC[C@H](C)O2	7.6	3.3	x	3.8	x	x
COc1ccccc1-c1csc(NC(=O)c2ccc(N3C(=O)CCC3=O)cc2)n1	6.5	7.6	50.8*	0.5	36.0	1.9
CCCc1cn(CC[C@H]2CC[C@H](NC(=O)C3CCCCC3)[C@H](CO)O2)nn1	-8.7	-18.6	x	1.3	x	x
COCCCNCC(O)COc1ccccc1F (stereo not drawn)	18.2	2.1	97.8*	-36.5	-5.4	-8.3
O=C1NCCN1CCNS(=O)(=O)c1ccc(F)cc1	4.2	4.3	53.0*	10.5	64.9*	-5.9
Cc1nn2c(N)c(C#N)cnc2c1-c1ccc(Cl)cc1	x	x	-3.0	x	7.7	6.2
COc1cc(-c2nc3ccccc3s2)ccc1O	x	x	-17.4	x	-17.3	-3.5
C[C@@H]1CN([C@H](C)CO)S(=O)(=O)c2ccc(C#Cc3cccc(F)c3)cc2O[C@H]1CN(C)C(=O)NC1CCCCC1	67.9*	14.9	x	13.1	x	x

High-throughput results from PubChem.
